This note sets out measurements from PubChem BioAssay (NCI).

Holding throughout (test): NCI-60 one-dose screen, 48 h (100 = growth as untreated, 0 = no growth, -100 = all killed)
Common to all, as to settings: 10 µM unless noted

In experiment [1] the test system is NCI-H23 lung.
The test system of experiment [2] is NCI-H226 lung.
Experiment [3] has as its system NCI-H322M lung.
Experiment [4] relates to HOP-62 NSCLC.
The subject of experiment [5] is NCI-H460 lung.
The test system of experiment [6] is HOP-92 NSCLC.
Experiment [7] concerns A549/ATCC NSCLC.
For experiment [8], the system named is 786-0 renal.
Experiment [9] concerns COLO 205 colon.
For experiment [10], the system named is NCI-H522 lung.

Compounds without any hit were thinned out: in the full panel of roughly 83,000, 20% have a hit.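 For each line, cells grew in 96-well plates with the test compound present at a single concentration for 48 hours.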 Values without a mark were called inactive. Activity calls are given as the source filed them. Rule for the calls: active = growth percent below 10; inactive = the rest.

For `CCCCOc1ccc(NC(=O)c2sc3nc(C)ccc3c2N)cc1`, the growth in experiment [1] is -69.5% (active); in experiment [2], 10.2%; in [3], 40.3%; in experiment [4], 21.9%; in [5], 7.45% (active); in experiment [6], -37.2% (active). The growth in experiment [7] is 0.0895% (active); in experiment [8], -78.5% (active); in [9] it was 80.4%.

On to `CN1CCN(c2ccc3c(c2)nc(NNC(=O)c2ncccn2)c2cccn23)CC1`, for which the growth was 4.51% (active) in experiment [1]; -22.8% (active) in experiment [2]; -7.59% (active) in experiment [3]; -19.7% (active) in experiment [4]; 3.42% (active) in [5]; -14.8% (active) in experiment [6]. Besides, the growth in experiment [7] was 12.5%; in [8] it was -96.8% (active); in experiment [9], -85.7% (active).

As to `NS(=O)(=O)c1ccc(-n2cc(-c3cccc(NC(=O)c4cc(C(F)(F)F)cc(C(F)(F)F)c4)c3)nn2)cc1`, the growth in experiment [1] is 41.1%; in experiment [2], 27.5%; in experiment [3], 65.8%; in experiment [4], 15%; in experiment [5] it was 71.4%; in experiment [6], -16.9% (active). In addition, the growth in [7] is 56.7%; in experiment [8] it was 44.2%; in experiment [9] it was 91.7%.

On to `O=C(O)c1ccc(-c2ccc(/C=N/NC(=O)c3[nH]c4ccc(Br)cc4c3-c3ccccc3)s2)cc1`, for which the growth is 8.04% (active) in experiment [1]; 22.8% in experiment [2]; 20.4% in experiment [3]; 28.5% in experiment [4]; 0.163% (active) in [5]; -4.63% (active) in experiment [6]. The growth in experiment [7] is 23.1%; in experiment [8], 16.5%; in experiment [9], 23.6%.

On to `C=C1CC[C@@H]2[C@]3(C)COC(c4cn[nH]c4-c4cccc(Br)c4)O[C@@H]3CC[C@@]2(C)[C@@H]1C/C=C1/C(=O)OCC1O` (stereo partly specified), for which the growth in [1] was -94.5% (active); in [2] it was -88.4% (active); in experiment [3] it was -0.559% (active); in experiment [4] it was -58.3% (active); in experiment [5] it was -68.9% (active); in experiment [10], -56% (active). Moreover, the figures for the growth in experiment [7] and in [8] were -17.4% (active) and -95.5% (active), respectively.

As for `COc1ccc2nc(Nc3cccc(NC(=O)c4ccc(CN5CCCN(C)CC5)c(C(F)(F)F)c4)c3)ccc2c1`, the growth in experiment [1] was -71.9% (active); in [2], -39.8% (active); in experiment [3], -86.4% (active); in experiment [4], -47.3% (active); in experiment [5], 8.75% (active); in experiment [6], -53.1% (active). Moreover, the growth in experiment [7] was -24.8% (active); in experiment [8], -73.4% (active); in experiment [9] it was -31.7% (active).

As for `O=C(/C=C/Nc1ccc(Cl)cc1)c1ccc2c(c1)Nc1ccccc1S2`, the growth in [1] was 33.1%; in [2], 8.89% (active); in [3] it was 59.5%; in experiment [4] it was -27.5% (active); in experiment [5], 13.3%; in experiment [6], 13.6%. In addition, the results for the growth in experiment [7], in [8] and in experiment [9] were 43.1%, -6.27% (active) and 62.5%, respectively.

For the molecule `COc1ccc(C(=O)/C=C/c2cccc(Br)c2)cc1S(N)(=O)=O`, the growth is -66.3% (active) in [1]; 17.4% in experiment [2]; 3.22% (active) in experiment [3]; -86.8% (active) in experiment [4]; 2.36% (active) in experiment [5]; -9.79% (active) in experiment [6]. Further, the growth is -86.2% (active) in experiment [7], -98.3% (active) in [8] and -92.6% (active) in experiment [9].

With `N#Cc1c(-c2ccc(Cl)cc2)nc2n[nH]c(-c3ccc(Cl)cc3)c2c1-c1cccs1`, the growth in experiment [1] is 62.7%; in experiment [2], 54.1%; in experiment [3] it was 76.8%; in [4], 62.8%; in [5], 51.1%; in experiment [6] it was 15.7%. For the same molecule, the growth in experiment [7] was 54.9%; in experiment [8], 67.5%; in experiment [9], 53.2%.

On to `COc1cc(OC)cc(C(=O)Nc2cccc(-c3cn(-c4ccc(S(N)(=O)=O)cc4)nn3)c2)c1`, for which the growth in [1] was 80.3%; in [2], 57.5%; in experiment [3], 89.9%; in experiment [4] it was 6.62% (active); in experiment [5] it was 82.8%; in experiment [6], 24.2%. Moreover, the growth in experiment [7] is 90.9%; in [8], 74.6%; in [9] it was 109%.

In the case of `O=C(NN1C(=O)/C(=C/C=C/c2ccc([N+](=O)[O-])o2)SC1=S)c1ccccc1O`, the growth was -86.1% (active) in experiment [1]; -71.2% (active) in experiment [2]; -63% (active) in experiment [3]; -53.5% (active) in experiment [4]; -55.7% (active) in [5]; -90.7% (active) in experiment [10]. The growth was -58.2% (active) in experiment [7] and -89.5% (active) in experiment [8].

For `COc1cc(OC)c2c3nc4cc(C)c(C)cc4nc3n(CCN(C)C)c2c1`, the growth in experiment [1] was 67.4%; in [2], 72.4%; in experiment [3] it was 73.3%; in experiment [4], 70.9%; in experiment [5], 53.7%; in experiment [10], 56.2%. Further, the growth in experiment [7] is 8.98% (active); in experiment [8], 50.7%.

Consider `Clc1cccc(N/N=C/c2c[nH]c3ccc(Br)cc23)n1`, for which the growth in experiment [1] is 39.8%; in [2] it was 22.4%; in experiment [3], 51.6%; in [4], 54.1%; in [5], 12.9%; in [10], -27.8% (active). For the same molecule, the growth is 30.2% in experiment [7] and 13% in experiment [8].

On to `Cc1ccc2c(N)c(C(=O)Nc3ccc(OC(F)(F)F)cc3)sc2n1`, for which the growth is 47.6% in [1]; 47% in [2]; 82.5% in experiment [3]; 68.4% in experiment [4]; 77.8% in experiment [5]; 59.1% in [6]. Also, the growth is 75.7% in [7], 97.5% in experiment [8] and 92.4% in [9].

For the molecule `COc1ccc(NC(=O)Cn2c(O)c(N=Nc3ccc(S(N)(=O)=O)cc3)c3ccccc32)cc1`, the growth in [1] is 10.5%; in experiment [2], 39.8%; in experiment [3] it was 34.4%; in experiment [4] it was 8.57% (active); in experiment [5] it was 21.3%; in [6], 79.6%. Besides, the results for the growth in experiment [7], in [8] and in experiment [9] were 24.6%, -25.3% (active) and 58.5%, respectively.
